Assay results reported in PubChem BioAssay AID1508600 (Functional Genomics Laboratory (NCATS/FGL), 2020).
Among all 53,000 sequences or so, about 3,700 (7%) were called active. The sample as a whole holds a higher share of actives than the screen did. Values without a mark were called inactive.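 Rule for the calls: active = gene knockdowns whose robust z-score for IL-1 alpha signal is at least 2 or at most -2, so actives lie on both sides; inactive = the rest.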

Experiment: Components of the Cytosolic LPS Sensing Pathway: Gene Identification via Genome-wide siRNA Screen;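 note: robust z of the log signal after scaling to non-targeting control siRNA wells of the plate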
Conditions: RAW264.7 macrophages, IL-1a HTRF, actives lie on both sides, screened at 100 nM (by protocol), cells primed 5 h with Pam3CSK4 first
In short: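 Read-out: IL-1a HTRF on supernatant, divided by plate negative-control median ×100, log-transformed and converted to robust z-score. Cells were RAW264.7 given 100 nM siRNA, Pam3CSK4-primed 5 hours, then LipidA-transfected 24 hour.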

Sequence	z-score
GGAUUUCGGCUUUUUGAACTT against Bcas1	0.531
GGAUGAAAAAUCAGUACUUTT against Aadac	-2.02 (active)
GGAAGAACUGAUUGAAGAGTT against Sptlc1	-0.789
GGUGGUGACCUUGGAUGUUTT against Gstp3	-0.00982
GCCUGAAUAUUGCUAUCACTT against Gpr107	2.35 (active)
GGAGAUUCUCCAUAACCUGTT against Rnf135	2.29 (active)
CGAAAGAGAUGAUGAUAAUTT against Arrdc3	0.641
GGAGGUUUUCCACCACUUGTT against Efcc1	-2.04 (active)
GGAAAAAAAAAAGCAGUGATT against Phactr4	0.662
GGGUCAAAGAGAAAAAAGUTT against Hoxa13	-1.2
GGUGACUAGGAAGAACACGTT against Tmem9b	1.99
GGAGACUGUCAGAAAGUUATT against Olfr1164	-0.769
GCCAAACAUUGGUGGACAUTT against H2-D1	0.835
GGAGAAGGUUCACUCUGAUTT against Traf1	-0.666
GGUAGACUGAACUUCAGCATT against Larp6	-1.31
GGAUUUAUGGCAAGUUUCUTT against Ppp2r5e	0.00387
CCUUCUCCUCGUGCAAGUATT against Cort	2.05 (active)
GGUCUCUGGUAAGAAGAGCTT against Zfp276	2.95 (active)
GGUUGUUCUUAACAUAACCTT against Ginm1	0.0306
CGUGCAUGUGUAAGUCAGGTT against Hpvc2	0.68
GGAACCACUGCUUUCAAAATT against Cd36	0.83
GGGCUCGUAAAGAAAGAAGTT against Cep41	-1.15
GGCAUCUUAUGGCCUAAAATT against Rnf31	-1.08

Sequence	z-score
GGUAGAUGAUGAAAAACAATT against Erich3	-2.02 (active)
CCAUGGCCAAGAACUAGUUTT against Hp	1.26
GCCCAAGCAGUUCAUUCAUTT against Epc2	0.665
GCUUCUUGAAAGUACAUUGTT against Nae1	0.386
GCAUGCUUUCUGAAUACAATT against Cdk8	2.17 (active)
GGUAUCGACCACAGAUCAUTT against Plxnd1	1.77
GAAAUCAGAAGAAAUGAAGTT against Phgr1	-0.451
GGAGAGAACUGAUGAAUCCTT against Sdhaf2	-0.26
GCUCAUGCAUGGCUGUACATT against Gbp9	0.603
GCUGCCUCUUUCUUUGCUUTT against Pllp	-0.769
CCAAGUAAUUCCUACUACUTT against Olfr1100	-0.25
CGUAGACUUAACCUACAAATT against Dync2h1	1.88
CCAGAAUUGAACUUCAAGUTT against 2610008E11Rik	-0.00302
GGAAGAAAUACUACAGCCATT against Ptpn12	-0.733
CCGCCUAGCUGAUCUUGUGTT against Aldh1b1	-0.495
GGCUUCAAGGACUUUACAATT against Mefv	1.62
GGAAGUCUAGGUAAAAAAGTT against Samsn1	-0.994
GGGUUUAUAAAACUGAAGUTT against Cav2	0.672
GGACAACAAAGGGAGAUUCTT against Kctd12b	1.43
GGAGAAGAAGAAAAAGUCATT against BC005537	-0.495
GGCCGCCCUAAAAAGAAGCTT against Olfr95	1.29
GGAAUUUGAAACUUACGGCTT against Oc90	0.379
GCCACCCUUCUGGAGAUUCTT against Gm6787	1.49

Sequence	z-score
CCUCAUAGCCAGUCUUUUUTT against Pafah2	-0.553
GGUCGAUUGAUAUACAAAATT against Gdf6	0.834
GGUCUUCAGACCAGAAACATT against Hsd3b2	-3.19 (active)
GGCCAAGUGCACCAUCCUATT against Gng13	-0.852
GGAAAAUGGAGAACUAAAGTT against Uxs1	1.88
GGACAGCUGUUUCAAUUCUTT against Il1rap	-0.162
GGUGAUUGGGAAUUGAAAATT against F3	0.341
GGCCCAACAUAUAUCAAAUTT against Adck2	1.38
GGAGAUGAAGAAGAUAUUGTT against Smoc2	-0.764
GGACAAUGGGAGCUAUCGATT against Gpld1	-1.73
GCUUGAUCAACAAGUGGAGTT against Nup62	-2.13 (active)
GGUUUGGCUUAGCUCAUCATT against Mettl24	-2.72 (active)
CCGUCACUUUUAACCAUGUTT against Speg	4.19 (active)
GGAUGAGUUGUCAUUGAUATT against Nck1	0.998
CGGUAUGUUAUUUUGGUUGTT against Fam216a	-0.236
GGAUAAUGCUCCAUCAUAGTT against Nab1	-0.419
GUCAUCAAUCAAGUCUUGATT against Olfr1408	-0.0822
GGAUGAUGUGAUGAAGAUCTT against Fgfr4	-0.0955
CGGUCUGCUCUACAUUGUCTT against Nek4	1.39
GCGCAAUGACGAUAAACUCTT against Sema3f	0.534
GGCCAGGUAUAAAUAUAUATT against Dusp8	4.51 (active)
GGUCAGAGGUCGACCUAUUTT against Oas1h	-2.18 (active)
